We go through 36 molecules from the antibiotic and cytotoxicity screens of Wong et al. (2023).

SMILES strings stand for the structures. About 3,300 (8.5%) of roughly 39,000 compounds were called active. Only a selection was taken, and actives are over-represented in it overall.

This assay deals with HepG2. The experiment in a line: cytotoxicity call (relative viability < 0.9). The settings on record: 10 µM.
Consider `COCCNC(=O)C[C@H]1C[C@@H]2c3cc(NS(C)(=O)=O)ccc3O[C@@H]2[C@@H](CO)O1`, for which the cytotoxicity call was “inactive”. The result for `C[C@@H]1CCCCO[C@@H](CN(C)C(=O)NC2CCCCC2)[C@H](C)CN([C@H](C)CO)C(=O)c2cc(NC(=O)Nc3cccc4ccccc34)ccc2O1` reads “inactive”; that for `COc1ccc(NC(=O)Nc2ccc3c(c2)C(=O)N([C@@H](C)CO)C[C@H](C)[C@@H](CN(C)C(=O)Nc2ccccc2)OCCCC[C@H](C)O3)cc1`, “inactive”. Regarding `COc1ccc(NC(=O)Nc2ccc3c(c2)C(=O)N([C@H](C)CO)C[C@@H](C)[C@@H](CN(C)CC2CCCCC2)OCCCC[C@H](C)O3)cc1`, the cytotoxicity call is “active”. The result for `C[C@H]1CN([C@@H](C)CO)C(=O)c2cc(C#CCN(C)C)cnc2O[C@@H]1CN(C)Cc1ccc(C(=O)O)cc1` reads “inactive”; that for `C[C@H]1CCCCO[C@H](CN(C)Cc2ccc(Cl)c(Cl)c2)[C@@H](C)CN([C@@H](C)CO)C(=O)c2cc(NC(=O)Nc3ccc4c(c3)OCO4)ccc2O1`, “active”; that for `Cc1cc(C)c(N(Cc2ccccc2)S(=O)(=O)c2ccc(OCCNC(=O)c3cc4ccccc4o3)cc2)c(C(=O)NO)c1`, “active”. Then `Cn1cnc(CCNC(=O)C[C@H]2CC[C@H]3[C@@H](COC[C@H](O)CN3C(=O)C3CC3)O2)c1`, with “inactive”.

For the molecule `CC(C)NC(=O)N(C)C[C@@H]1Oc2c(NC(=O)Nc3ccc4c(c3)OCO4)cccc2C(=O)N([C@H](C)CO)C[C@H]1C`, the cytotoxicity call is “inactive”. As to `Cc1ccc(S[C@]2(C(=O)NCC(C)C)CC(=O)N(Cc3ccccc3C(F)(F)F)[C@@H]2c2ccc(CO)cc2)cc1`, the cytotoxicity call was “inactive”. The result for `CC(C)CC#Cc1ccc2c(c1)O[C@@H](CN(C)S(=O)(=O)c1cccc(F)c1)[C@H](C)CN([C@H](C)CO)S2(=O)=O` reads “inactive”; that for `O=C(O)[C@H]1CCS(=O)(=O)C1`, “inactive”. On to `O=C1CCOC[C@@H]2CCCN12`, for which the cytotoxicity call is “inactive”. The result for `C[C@@H]1CN([C@@H](C)CO)C(=O)c2cccc(NC(=O)Nc3ccc(C(F)(F)F)cc3)c2O[C@@H]1CN(C)Cc1ccc2c(c1)OCO2` reads “active”; that for `C[C@@H]1CN([C@H](C)CO)C(=O)c2cc(Br)cnc2O[C@@H]1CN(C)C(=O)Nc1ccc(F)cc1`, “inactive”; that for `COCC(=O)N1C[C@@H](C)[C@H](OC)CN(C)C(=O)c2cc(NC(=O)c3ccc(F)cc3)ccc2OC[C@@H]1C`, “inactive”. The result for `CN(C)C(=O)[C@H]1[C@H](CO)[C@H]2Cn3c(ccc(C4=CCCC4)c3=O)[C@@H]1N2S(=O)(=O)c1cn(C)cn1` reads “inactive”; that for `CC(=O)N(C)C[C@@H]1Oc2cc(C#CCN(C)C)ccc2S(=O)(=O)N([C@H](C)CO)C[C@H]1C`, “inactive”; that for `CC(C)C(C)C=CC(C)C1CCC2C3=CC=C4CC(O)CCC4(C)C3CCC21C` (stereo unspecified), “inactive”. As for `C[C@@H]1CCCCO[C@@H](CN(C)C(=O)c2ccncc2)[C@H](C)CN([C@@H](C)CO)C(=O)c2cc(NS(=O)(=O)c3ccc(Cl)cc3)ccc2O1`, the cytotoxicity call is “inactive”. The result for `C[C@H]1CN([C@@H](C)CO)C(=O)c2cccc(NS(=O)(=O)c3cccs3)c2O[C@@H]1CN(C)CC1CC1` reads “inactive”. Then `O=C(OC(C(F)(F)F)C(F)(F)F)N1CCN(Cc2ccc(C(F)(F)F)cc2N2CCCC2)CC1`, with “inactive”.

For `COCCOC(=O)N1C(=O)[C@@]2(c3cc(C#Cc4ccc(OC)cc4)ccc31)[C@H](c1ccc(OCCO)cc1)N1[C@H](c3ccccc3)[C@H](c3ccccc3)OC(=O)[C@H]1[C@@H]2C(=O)NC[C@H](O)c1ccccc1`, the cytotoxicity call is “inactive”. The result for `O=C(O)c1cc2n(n1)CCC2` reads “inactive”; that for `Cc1cccc(CN(C)C[C@@H]2Oc3ncc(-c4cc5ccccc5o4)cc3C(=O)N([C@H](C)CO)C[C@@H]2C)c1`, “active”; that for `O=C(CN1CCOCC1)NCC[C@H]1CC[C@@H](NS(=O)(=O)c2ccc(Cl)cc2)[C@@H](CO)O1`, “inactive”. Then `C[C@H]1CN([C@@H](C)CO)C(=O)CCCn2nncc2CO[C@H]1CN(C)S(=O)(=O)c1ccc(Oc2ccccc2)nc1`, with “inactive”; and `COc1ccc([Si](C)(C)[C@@H]2[C@@H](CCn3cc(CCO)nn3)O[C@]3(C(=O)N(Cc4ccc(N5C(=O)c6cccc7cccc5c67)cc4)c4ccccc43)[C@H]2C)cc1`, with “active”. `C[C@H]1CN([C@@H](C)CO)C(=O)c2cccc(NC(=O)C3CCCCC3)c2O[C@H]1CN(C)Cc1ccc(-c2ccccc2)cc1`: the cytotoxicity call is “inactive”. For the molecule `COc1ccc([Si](C)(C)[C@H]2[C@H](CCO)O[C@@]3(C(=O)N(Cc4ccccc4)c4ccc(N5CCCCC5=O)cc43)[C@@H]2C)cc1`, the cytotoxicity call was “inactive”. For the molecule `C[C@H](CO)N1C[C@H](C)[C@@H](CN(C)Cc2ccc(-c3ccccc3)cc2)Oc2c(NS(=O)(=O)c3cccs3)cccc2C1=O`, the cytotoxicity call is “inactive”.

On to `COc1ccc(S(=O)(=O)Nc2ccc3c(c2)C(=O)N([C@@H](C)CO)C[C@H](C)[C@H](CN(C)Cc2ccc(Oc4ccccc4)cc2)O3)cc1`, for which the cytotoxicity call is “inactive”. In the case of `C[C@@H]1CN([C@H](C)CO)C(=O)c2cc(NC(=O)Cc3ccccc3)ccc2O[C@@H](C)CCCCO[C@@H]1CN(C)Cc1ccc(C(F)(F)F)cc1`, the cytotoxicity call was “inactive”. Consider `CC1=NCCN1`, for which the cytotoxicity call is “inactive”. Regarding `COc1ccc(S(=O)(=O)Nc2ccc3c(c2)C(=O)N([C@H](C)CO)C[C@H](C)[C@H](CN(C)C(=O)Nc2ccc(C(F)(F)F)cc2)OCCCC[C@H](C)O3)cc1`, the cytotoxicity call was “inactive”. `C[C@H]1CN([C@@H](C)CO)C(=O)c2cc(NC(=O)Nc3ccccc3)ccc2O[C@H]1CN(C)C(=O)Nc1cccc2ccccc12`: the cytotoxicity call was “inactive”.
